PLK1 PBD block: qHTS for Inhibitors of PLK1-PDB (polo-like kinase 1 - polo-box domain): Primary Screen | Plk1 PBD binding of FITC phosphopeptide, fluorescence polarization | Potency, µM, inactives show max response, negative = inhibition, actives largely listed as inhibitors | actives 2.8% (n = 360,000) | Serine/threonine-protein kinase PLK1 (Homo sapiens), P53350; note: series mostly up to about 57 µM; % is set by controls: 0 for no effect and ±100 for the full control effect; nearly all actives have a fitted effect of over 65% in size
Target sequence (P53350 whole entry, looked up, the tested form may be a part): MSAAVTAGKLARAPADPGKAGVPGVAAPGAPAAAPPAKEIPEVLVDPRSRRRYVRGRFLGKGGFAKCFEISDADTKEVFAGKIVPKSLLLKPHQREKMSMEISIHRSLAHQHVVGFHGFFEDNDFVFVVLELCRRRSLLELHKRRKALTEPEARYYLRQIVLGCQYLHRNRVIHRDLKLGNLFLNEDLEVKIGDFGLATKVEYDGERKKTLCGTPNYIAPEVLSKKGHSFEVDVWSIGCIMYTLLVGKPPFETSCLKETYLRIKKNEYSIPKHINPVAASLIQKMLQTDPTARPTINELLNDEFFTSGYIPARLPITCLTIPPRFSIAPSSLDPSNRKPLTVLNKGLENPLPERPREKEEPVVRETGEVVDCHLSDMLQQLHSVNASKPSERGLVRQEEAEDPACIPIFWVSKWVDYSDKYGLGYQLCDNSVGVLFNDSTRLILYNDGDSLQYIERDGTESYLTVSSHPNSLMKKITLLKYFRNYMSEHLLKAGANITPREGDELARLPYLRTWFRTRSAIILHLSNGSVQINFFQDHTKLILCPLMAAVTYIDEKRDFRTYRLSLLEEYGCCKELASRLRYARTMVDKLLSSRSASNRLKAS
JMJD2A Tudor inh: qHTS Assay for Inhibitors of JMJD2A-Tudor Domain; AID 504339, 2011; AlphaScreen JMJD2A-Tudor / H3K4me3 peptide binding; actives 4.4% (n = 390,000); Potency, µM (series often up to 114 µM), without a hit: at the highest dose activity change, negative = inhibition, actives largely listed as inhibitors; note: % is set by controls: 0 for no effect and ±100 for the full control effect; nearly all actives have a fitted effect of over 50% in size
BAZ2B inh: qHTS Assay for Inhibitors of BAZ2B; Bromodomain adjacent to zinc finger domain protein 2B (Homo sapiens), Q9UIF8; AlphaScreen BAZ2B-H3K14Ac peptide displacement; Potency, µM (series often up to 114 µM), for inactives: at the highest dose activity change, negative = inhibition, hits mostly inhibitors; actives 4.4% (n = 360,000); note: % is set by controls: 0 for no effect and ±100 for the full control effect; nearly all actives have a fitted effect of over 60% in size
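AlphaScreen displacement: compounds (up to 110uM) incubated 30 min at room temperature with a preformed 50 nM BAZ2B/50 nM biotinylated H3K14Ac peptide complex in PBS pH 7.4 with Tween-20. Donor and acceptor beads at 10 ug/mL final added, 20 min light-protected before reading.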
G9a block: qHTS Assay for Inhibitors of Histone Lysine Methyltransferase G9a; Histone-lysine N-methyltransferase EHMT2 (Homo sapiens), Q96KQ7; G9a H3K9 monomethylation, AlphaScreen, 2 h; Potency, µM (top dose mostly 102 µM), for inactives: top-dose activity, negative = inhibition, usual class: inhibitors; actives 8.8% (n = 350,000); AID 504332, 2011; note: % is set by controls: 0 for no effect and ±100 for the full control effect; nearly all actives have a fitted effect of over 75% in size
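Quantitative HTS format: methyltransferase activity on a biotin-tagged H3K9 peptide is measured by AlphaScreen, using a rabbit anti-monomethyl-H3K9 antibody with streptavidin donor and anti-IgG acceptor beads. Final levels are 20 nM enzyme, 500 nM peptide, 20 uM SAM; 2 h RT.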
VDR inh: Inhibitors of the vitamin D receptor (VDR): qHTS; VDR-SRC2-3 peptide fluorescence polarization, 2 h; Potency, µM, without a hit: max response, negative = inhibition, actives largely listed as inhibitors; actives 0.93% (n = 400,000); AID 504847, 2011; note: % is set by controls: 0 for no effect and ±100 for the full control effect
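Fluorescence polarization assay measuring small-molecule disruption of VDR binding to the coregulator peptide SRC2-3. Compounds were pin-transferred (23 nl) into the reagent mix and incubated 2 h at room temperature before reading.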
HP1b binding inh: HTS for Inhibitors of HP1-beta Chromodomain Interactions with Methylated Histone Tails. Chromobox protein homolog 1 (Homo sapiens), P83916. AlphaScreen HP1-beta / biotin-H3K9me3 peptide binding. Potency, µM (top dose mostly 114 µM), without a hit: at the top dose activity change, negative = inhibition, actives largely listed as inhibitors. actives 0.56% (n = 390,000); note: nearly all actives have a fitted effect of over 70% in size
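HP1-beta protein (50 nM final) preincubated 30 min at room temperature with biotinylated H3(1-18)K9me3 peptide (50 nM) in PBS pH 7.4, 0.01% Tween-20, then compound added for 30 min. AlphaScreen streptavidin donor/nickel chelate acceptor beads (10 ug/mL final), 30 min dark, luminescence read.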
* = called active by the depositor; ! = not confirmed by another sample; [ ] = dose if it differs, or a comment. Rows were chosen to be rich in hits. Some 11% of all compounds tested hit in one or more screens of this group. Calls come from the whole dose curve; as a rule, active = well fitted curve in the direction sought with a large enough effect; inconclusive = small, poorly fitted or top-dose-only effect, or another doubt; inactive = no such curve, though single readings can be large; an effect the other way counts as inactive or inconclusive. Potency is the fitted concentration of half-maximal effect.

How did COc1ccc(C(=O)NNC(=S)Nc2ccccc2)cc1 do in these assays?
PLK1 PBD block: -2%; JMJD2A Tudor inh: -4%; BAZ2B inh: -3%; G9a block: 45µM*; VDR inh: -10%; HP1b binding inh: 15%

What do the screens show for `CC1CN(Cc2nc3c(c(=O)n(C)c(=O)n3C)n2CCN2CCOCC2)CC(C)O1` (stereo not drawn)?
PLK1 PBD block: -15%; JMJD2A Tudor inh: -9%; BAZ2B inh: -8%; G9a block: inconclusive; VDR inh: -11%; HP1b binding inh: 55%

What do the screens show for `CCOC(=O)CNC(=O)CCc1nnc2ccc(N3CCC(C)CC3)nn12`?
PLK1 PBD block: 24µM*; JMJD2A Tudor inh: inconclusive; BAZ2B inh: inconclusive; G9a block: 15%; VDR inh: inconclusive; HP1b binding inh: inconclusive

What do the screens show for `Cc1ccc(S(=O)(=O)C(CNC(=O)COc2ccccc2)c2cccs2)cc1` (stereo not drawn)?
JMJD2A Tudor inh: 25µM*; BAZ2B inh: inconclusive; G9a block: 11µM*; VDR inh: -4%; HP1b binding inh: 20µM*

What do the screens show for `O=C(C1CCC(CNS(=O)(=O)c2cccs2)CC1)N1CCN(c2ccc(Cl)cc2)CC1` (stereo not drawn)?
PLK1 PBD block: -6%; JMJD2A Tudor inh: -21%; BAZ2B inh: -3%; G9a block: 18%; VDR inh: -25%; HP1b binding inh: 17%

Results for CC(C)C[C@H](NC(=O)OC(C)(C)C)C(=O)NCC1CCC(C(=O)N[C@@H](Cc2ccccc2)C(=O)O)CC1 (stereo partly drawn) ?
PLK1 PBD block: -8%; JMJD2A Tudor inh: -9%; BAZ2B inh: -2%; G9a block: 5%; VDR inh: -1%; HP1b binding inh: 35%

How did CCC1CCCCN1CCCNC(=O)c1sc2nc(C)cc(C)c2c1-n1cccc1 (stereo not drawn) do in these assays?
JMJD2A Tudor inh: -21%; BAZ2B inh: -6%; G9a block: -35%[59 µM]; VDR inh: 13%; HP1b binding inh: 27%

How did O=C(NCc1ccccc1)c1ccc(NC(=O)c2ccco2)cc1 do in these assays?
PLK1 PBD block: -1%; JMJD2A Tudor inh: -2%; BAZ2B inh: -26%; G9a block: 67%; VDR inh: 2%; HP1b binding inh: 43%

What do the screens show for `COc1cccc(C(=O)Nc2ccc(NC(=O)C(C)(C)C)cn2)c1`?
PLK1 PBD block: -6%; JMJD2A Tudor inh: -11%; BAZ2B inh: -5%; G9a block: 5%[12.7 µM]; VDR inh: -5%; HP1b binding inh: 33%

How did O=[N+]([O-])c1ccc(CN2CCN(Cc3c[nH]c4ccccc34)CC2)cc1 do in these assays?
PLK1 PBD block: 6%; JMJD2A Tudor inh: 7.9µM*; BAZ2B inh: 22µM*; G9a block: 8.9µM*; VDR inh: 6%; HP1b binding inh: inconclusive

What do the screens show for `CCc1ccc(/C=C2/SC(=S)N(CC(=O)Nc3nc4ccccc4s3)C2=O)cc1`?
PLK1 PBD block: inconclusive; JMJD2A Tudor inh: inconclusive; BAZ2B inh: inconclusive; G9a block: 32%[0.501 µM]; VDR inh: 6%; HP1b binding inh: inconclusive

What do the screens show for `Cc1c(S(=O)(=O)N2CCc3ccccc3C2)c(=O)n(C)c(=O)n1C`?
PLK1 PBD block: -17%; JMJD2A Tudor inh: 1%; BAZ2B inh: 10%; G9a block: 50µM*; VDR inh: 3%; HP1b binding inh: 22%

What do the screens show for `Cc1ccc(C)c(CN2C(=O)c3ccccc3S(=O)(=O)c3ccc(C(=O)N4CCN(C)CC4)cc32)c1`?
PLK1 PBD block: -11%; JMJD2A Tudor inh: -17%; BAZ2B inh: 89µM*; G9a block: 2%[59 µM]; VDR inh: 0%; HP1b binding inh: 4%[57 µM]

What do the screens show for `COc1ccc(NC(C)C(=O)Nc2cc(C(F)(F)F)ccc2N2CCOCC2)c(OC)c1` (stereo not drawn)?
PLK1 PBD block: -14%; JMJD2A Tudor inh: 45µM*; BAZ2B inh: 32µM*; G9a block: inconclusive; VDR inh: -5%; HP1b binding inh: inconclusive

Results for Cc1cccc(-n2nc3c(c2NC(=O)C(C)C)CSC3)c1 ?
PLK1 PBD block: -4%; JMJD2A Tudor inh: -12%; BAZ2B inh: -6%; G9a block: 8%[59 µM]; VDR inh: 10%; HP1b binding inh: 41%[57 µM]

What do the screens show for `CCOC(=O)c1cccc(NC(=O)C2Cc3ccccc3N2C(=O)c2ccccc2)c1` (stereo not drawn)?
JMJD2A Tudor inh: -18%; BAZ2B inh: -6%; G9a block: 25%[59 µM]; VDR inh: 5%; HP1b binding inh: 16%

How did CCOC(=O)c1c(NC(=S)NC)sc2c1CC(C)(C)SC2 do in these assays?
PLK1 PBD block: 24µM*; JMJD2A Tudor inh: -20%; BAZ2B inh: -6%; G9a block: inconclusive; VDR inh: inconclusive; HP1b binding inh: 20%

Results for COc1ccc(N2C(=O)CC(NC3CC3)C2=O)cc1 (stereo not drawn) ?
PLK1 PBD block: -2%; JMJD2A Tudor inh: -2%; BAZ2B inh: 6%; G9a block: 13%[12.7 µM]; VDR inh: 9%; HP1b binding inh: 44%

Results for O=C(C[C@H]1C/C=C\CC[C@@H](Cc2ccc(F)cc2)C(=O)OC[C@H]2CCCN2C1=O)N[C@@H](CO)Cc1ccccc1 ?
PLK1 PBD block: -2%; JMJD2A Tudor inh: -20%; VDR inh: 5%; HP1b binding inh: 14%

What do the screens show for `O=C(CSc1cccc[n+]1[O-])CSc1cccc[n+]1[O-]`?
PLK1 PBD block: 2%; JMJD2A Tudor inh: 2%; BAZ2B inh: -23%; VDR inh: -8%; HP1b binding inh: 37%

What do the screens show for `O=C1C2C3C=CC(C4CC34)C2C(=O)N1c1ccc2c(c1)OCO2` (stereo not drawn)?
PLK1 PBD block: -16%; JMJD2A Tudor inh: 0%; G9a block: 50µM*; VDR inh: -12%; HP1b binding inh: 46%

How did CCCCCc1cc(=O)oc2c(C(CCN3CCCCC3)c3ccc4c(c3)OCO4)c(OC)cc(OC)c12 (stereo not drawn) do in these assays?
PLK1 PBD block: -15%; JMJD2A Tudor inh: 45µM*; BAZ2B inh: inconclusive; G9a block: -5%[12.7 µM]; VDR inh: -9%; HP1b binding inh: -24%

How did O=C(Cc1cccs1)Nc1nnc(SCc2cccc3ccccc23)s1 do in these assays?
PLK1 PBD block: -17%; JMJD2A Tudor inh: -29%; BAZ2B inh: inconclusive; G9a block: 45µM*; VDR inh: 8%; HP1b binding inh: 30%

Results for Cc1cccc(Nc2nn3c(=O)c4cc5c(cc4nc3s2)OCO5)c1 ?
JMJD2A Tudor inh: -24%; BAZ2B inh: -8%; G9a block: inconclusive; VDR inh: 14%; HP1b binding inh: 77%

What do the screens show for `OC(COCC1COc2ccccc2O1)CN1CCN(c2ccccn2)CC1` (stereo not drawn)?
PLK1 PBD block: -1%; JMJD2A Tudor inh: 45µM*!; BAZ2B inh: -8%; G9a block: 25%[59 µM]; VDR inh: -12%; HP1b binding inh: 31%

Results for Cc1c2ccccc2nc2ccccc12 ?
PLK1 PBD block: -3%; JMJD2A Tudor inh: -18%; VDR inh: -20%; HP1b binding inh: 20%

Results for COc1cc(OC)c(NC(=O)CN2CCCN(Cc3ccccc3C)S2(=O)=O)cc1Cl ?
JMJD2A Tudor inh: -10%; BAZ2B inh: -14%; G9a block: 10%[59 µM]; VDR inh: 4%; HP1b binding inh: 18%
